HCV inh = blocks hepatitis C virus | Potency, µM (highest dose often 41.8 µM), inactives show at the highest dose activity change, negative = inhibition, actives largely listed as inhibitors | Huh7.5.1 HCVcc-Cre infection, luciferase reporter, 44 h | 340,000 compounds, 3.4% hits; further: on the % scale 0 is the no-effect control and ±100 the full control effect
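Infectious HCVcc-Cre (~0.5 moi) was added to cells just after compound, with cells seeded 4 h earlier at 1,000 per well. Luciferase activity after 44 h culture reported infection; substrate was incubated 15 min at room temperature before reading.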
Pf growth 48h = inhibits P. falciparum growth in the first generation, 48 h; Potency, µM (top dose mostly 28.7 µM), for inactives: at the highest dose activity change, negative = inhibition, usual class: inhibitors; P. falciparum luciferase growth in erythrocytes, 48 h; 310,000 compounds, 5.9% hits; further: on the % scale 0 is the no-effect control and ±100 the full control effect
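A one-generation exposure of luciferase-tagged malaria parasites in RPMI 1640/Albumax erythrocyte culture, 37 C and 5% CO2. Inhibition is inferred from decreased luminescence after adding detection reagent.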
AMA1 RON2 block = AMA1-RON2 (P. falciparum) interaction inhibition | AlphaScreen AMA1-biotinylated RON2 peptide binding | Potency, µM (doses to about 58.2 µM), inactives show top-dose activity change, negative = inhibition, most hits filed as inhibitors | 360,000 compounds, 0.2% hits;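 further: 0% = vehicle wells and -100% = peptide control; nearly all actives have a fitted effect of over 45% in size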
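AMA1 (3D7) with his tag at 25 nM final met compounds first, then biotinylated RON2 peptide at 25 nM; detection used donor plus acceptor beads, 10 µg/mL apiece, read by AlphaScreen after 30 min at room temperature.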
NS1 function inh = inhibitors of influenza NS1 protein function | AID 2326 | 270,000 compounds, 0.4% hits | Potency, µM (top dose mostly 46.1 µM), without a hit: at the highest dose activity, positive = more growth; calls by dose curve; further: actives are rising curves; nearly all actives have a fitted effect of over 50% in size
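Read-out: OD600 growth recovery of NS1-expressing budding yeast. Cells grown overnight at 30C in -URA glucose medium, washed, resuspended and diluted 1:100 in 2% galactose assay medium, pH 6.0. Same strain lacking NS1 served as positive control.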
SARS PLpro yeast = inhibitors of SARS-CoV papain-like protease in yeast; AID 485353; 330,000 compounds, 0.19% hits; Potency, µM (series often up to 32.9 µM), inactives show at the highest dose activity, positive = growth rescue, hits mostly activators; S. cerevisiae expressing SARS-CoV PLpro, growth rescue; calls by dose curve; further: 0% is about no effect; nearly all actives have a fitted effect of over 55% in size
Pf growth 96h = P. falciparum growth inhibition at 96 hours; P. falciparum luciferase reporter growth, 96 h; Potency, µM (highest dose often 28.7 µM), without a hit: at the top dose activity change, negative = inhibition, hits mostly inhibitors; 320,000 compounds, 6.9% hits; further: on the % scale 0 is the no-effect control and ±100 the full control effect
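Erythrocytes infected with luciferase-expressing P. falciparum were dispensed at 2% hematocrit and 0.05% parasitemia (final), then incubated with compounds 96 hours at 37 C in 5% CO2. Luminescence after detection reagent addition reported growth.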
* marks the source's active call; other numbers are inactive results; ? = inconclusive; / = no result given; [ ] = dose if it differs, or a comment. A selection: hits, their analogues and other compounds. The true share with any hit is near 12%. Unless noted, the call rests on the fitted dose curve; in most records, active means well fitted curve in the direction sought with a large enough effect; inconclusive means small, poorly fitted or top-dose-only effect, or another doubt; inactive means no such curve, though single readings can be large; an effect the other way counts as inactive or inconclusive. Potency means the concentration at half of the fitted maximal effect.

SMILES | HCV inh | Pf growth 48h | AMA1 RON2 block | NS1 function inh | SARS PLpro yeast | Pf growth 96h
COc1ccc(CC(N)C(=O)NC2C(CO)OC(n3cnc4c(N(C)C)ncnc43)C2O)cc1 (centres undefined) | / | 0.38µM* | / | / | / | 0.34µM*
CN1C(=O)c2ccc(NC(=O)CSc3ccccc3)cc2C1=O | 17% | 40% | 3% | -17% | -2% | 20%
O=C(COc1ccccc1C(=O)c1cnn(-c2ccccc2)c1)Nc1ccc2ccccc2c1 | 13µM* | 35% | -13% | 9% | -3% | -10%
COc1cc2c3c(c1)C1(C(=O)N3C(C)(C)C=C2C)C(C#N)=C(N)Oc2cc(O)ccc21 (centres undefined) | -8% | ? | -4% | -15% | / | /
O=C(CSc1nnc(-c2cccs2)n1-c1ccccc1)NCc1ccc2c(c1)OCO2 | ? | -13% | -19% | -54% | -11% | /
Cc1ccc2nc3c(cc2c1)CN(Cc1ccco1)C(=NCC1CCCO1)S3 (centres undefined) | -11% | ? | -9% | -36% | 0% | ?
CC(=O)Oc1ccc2ccccc2c1C(NC(=O)Cc1ccccc1)c1ccccc1Cl (centres undefined) | ? | 2.6µM* | -5% | -1% | -9% | 27%
CCOC(=O)c1cc(-c2ccccc2)sc1NC(=O)CC(C)C | -15% | ? | 14% | 1% | -27% | 7.4µM*
CC(C)CN1CCN(Cc2cccn2-c2ccccn2)CC1CCO (centres undefined) | 7% | 55% | -3% | -2% | 1% | 8.3µM*
COCCNCc1cc(C)n(-c2cc(S(=O)(=O)N3CCOCC3)ccc2N2CCCC2)c1C | -13% | / | -8%[11.6 µM] | / | / | /
O=C(O)C1C2CCC(O2)C1C(=O)Nc1ccc(Cl)cc1 (centres undefined) | 11% | -4% | -5% | -2% | 1% | 14%
Cc1cccc(C)c1OCc1cc(C(=O)NCC2CC2)no1 | -22% | ? | 3% | -8% | -7% | 15µM*
CC(=O)c1c(C)nc(-c2ccccc2)nc1N | 11% | 78% | 1% | -2% | 1% | 43%
O=C(OCC(=O)N1CCc2ccccc21)c1c2c(nc3ccccc13)CCCC2 | 2µM* | 8.3µM* | -9% | 6% | -18% | ?
COc1c(C)cc(C(=O)C2CCCN(Cc3cccc4nccnc34)C2)cc1C (centres undefined) | ? | ? | -2% | 3% | 0% | ?
COc1ccc(Cn2nnnc2CN2CCc3ccccc3C2)cc1 | ? | / | -9% | -17% | -4% | 13µM*
COc1ccc(NC(=O)CSc2nnc(-c3ccccc3Cl)n2Cc2ccco2)c(OC)c1 | -21% | ? | -9% | -22% | 17% | /
O=C1CC(c2ccncc2)c2cc3c(cc2N1)OCCO3 (centres undefined) | -3% | 0% | 16% | -2% | 3% | /
Cc1ccccc1NC(=O)C1CCCN(c2ncnc3onc(-c4ccc(F)cc4)c23)C1 (centres undefined) | 19% | 9.3µM* | -3% | 10% | / | 20%
O=C1OCC2=C1C(c1ccccc1)CC(=O)N2c1ccccc1 (centres undefined) | 9% | 19% | 3% | / | 3% | 0%
CCN1CCN(CCNC(=O)CCc2c(C)c3c(C)nn(-c4ccccc4)c3n(C)c2=O)CC1 | 16µM* | ? | 10% | -6% | -3% | 11%
COc1ccc(C(=O)N/C(=C/c2cccs2)C(=O)NC(C)(C)C)cc1OC | -10% | -16% | 40% | 5% | 1% | 1%
C=CCSc1nnc(Cc2c(C)[nH]c3ccccc23)o1 | ? | 4% | 0% | -45% | 12% | 8.3µM*
CCOc1ccc(NC(=O)CSc2nnc(-c3ccccc3Cl)n2Cc2ccco2)cc1 | ? | ? | -8% | -60% | -1% | 0.033µM*
c1ccc(-c2cc3c(N4CCOCC4)ncnc3s2)cc1 | 10µM* | 7% | 39% | -63% | -11% | 25%
SMILES | HCV inh | Pf growth 48h | AMA1 RON2 block | NS1 function inh | SARS PLpro yeast | Pf growth 96h
Fc1ccccc1OCC1CCCN(Cc2nc(CC3CC3)no2)C1 (centres undefined) | 11% | -15% | -21% | -11% | -1% | ?
COc1ccc(NC(=O)c2ccc(-c3csc(C)n3)cc2)cc1 | 7.1µM* | 100% | -2% | -5% | -4% | 9%
Nc1c(C(=O)NCCN2CCOCC2)c2nc3ccccc3nc2n1CCc1ccccc1F | ? | ? | 46% | -86% | 0% | 13µM*
COc1ccc(CCC(=O)OCC(=O)Nc2sccc2C(N)=O)cc1OC | -14% | / | 1% | / | 10% | /
O=C(NC1CCCCC1)C(c1ccccc1)N(C(=O)c1csnn1)C1CCCC1 (centres undefined) | -10% | -17% | -4% | 2% | 10% | 2%
COc1ccc(N=C2NC(=O)/C(=C\C=C\c3ccccc3)S2)cc1 | -25% | ? | -14% | 3% | 1% | -1%
Cc1cccc(NC(=O)COC(=O)CCc2c[nH]c3ccccc23)c1 | 9% | 40% | -3% | / | -2% | -5%
Cc1ccc(S(=O)(=O)N(C)C)cc1NC(=O)Nc1ccccc1 | -2% | 4.1µM* | -9% | 0% | 1% | 17%
COc1ccc(NC(=O)CCC2CCCCC2)cc1S(=O)(=O)N1CCCCC1 | ? | ? | -1% | ? | 24% | ?
CCNCCC1(CC)C(=O)NC(=O)NC1=O | / | / | / | -3% | / | /
O=C(OCc1cccc(F)c1)c1cc2ccccc2cc1O | -30% | 11% | 27% | -3% | -2% | ?
Cc1[nH]c2ccccc2c1/C=N/Nc1ccccc1[N+](=O)[O-] | ? | ? | 32µM* | / | -1% | -36%[5.75 µM]
COc1cccc2[nH]c3c(N4CCC5(CC4)OCCO5)ncnc3c12 | 0% | 21% | 0% | 1% | 0% | 0%
NC(=O)CC(NC(=O)Cc1cccc2ccccc12)c1ccc(N2CCN(c3ccccn3)CC2)c([N+](=O)[O-])c1 (centres undefined) | 6% | -15% | 1% | -9% | 3% | 10%
CCCOC1CCCN(Cc2nc(-c3cnccn3)no2)C1 (centres undefined) | 6% | 41% | -4% | 2% | -1% | 10µM*
O=C(NC1CCCC1)C(c1cccnc1)N(CCc1ccccc1)C(=O)c1ccco1 (centres undefined) | -3% | 5.2µM* | -3% | -9% | 1% | 43%
N#CC(C(=S)Nc1ccccc1)c1nc2ccccc2[nH]1 (centres undefined) | -21% | ? | 89% | 6% | -2% | 4.7µM*

From PubChem BioAssay
